In one test the target is Fibroblast growth factor 10 (Homo sapiens) (UniProt O15520). Kind of test: FGF10 binders on small-molecule microarrays, primary screen, biochemical, small-molecule microarray, 635 nm fluorescence (AID 1102). The note with it: FGF10 binding, fluorescence 635 nm, higher = more signal.
Sequence of Fibroblast growth factor 10 (Homo sapiens) (O15520 whole entry, looked up): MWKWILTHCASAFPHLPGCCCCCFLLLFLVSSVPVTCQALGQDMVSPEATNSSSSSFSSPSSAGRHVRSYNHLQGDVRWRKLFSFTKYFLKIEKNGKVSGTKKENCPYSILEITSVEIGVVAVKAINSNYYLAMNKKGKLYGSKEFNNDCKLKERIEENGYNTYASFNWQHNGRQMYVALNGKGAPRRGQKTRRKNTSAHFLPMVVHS
`C=CC[C@]1(C(=O)NCC(O)CO)COC(c2ccc(OCCCO)cc2)=N1` (stereo partly specified): the composite z-score is -0.106.

For the compound `COC(=O)[C@@]1(Cc2ccccc2)[C@H]2c3cc(C(=O)N(C)C)n(Cc4ccc(C(F)(F)F)nc4)c3C[C@H]2CN1C(=O)c1ccccc1`, the composite z-score turned out to be 1.08.

`CCCNC(=O)[C@@]1(c2ccc([N+](=O)[O-])cc2)CC(=O)N(C(C)C)[C@@H]1c1ccc(CO)cc1`: the composite z-score is -0.853.

`C[C@@H]1NC(=O)C([C@@H](C)OCc2ccccc2)NC(=O)[C@@]23C(=O)N[C@@H](Cc4ccccc4)C2[C@H](C)[C@@]2(C)O[C@H]2C3/C=C/C/C=C\CNC1=O` (stereo partly specified): the composite z-score was 0.224.

Turning to `CCOC(=O)C1=C[C@@H](C(C)(C)C)N(S(=O)(=O)c2ccc(C)cc2)[C@H]1c1ccc(C#N)cc1`, the composite z-score is 0.933.

The next test deals with glycogen synthase kinase-3 (GSK3A per assay name; protocol says GSK3B). In words: GSK3 binders on small-molecule microarrays, primary screen, biochemical, small-molecule microarray, 635 nm fluorescence, GSK3A (AID 1103). Also: the record names both GSK3A and GSK3B. Conditions: small-molecule microarray binding, fluorescence 635 nm; higher = more signal.
Consider `C=C1C(=O)C=C2CN(C(=O)c3ccccc3)[C@@](Cc3ccc(OC)cc3)(C(=O)OC)[C@@H]12`, for which the composite z-score amounted to 0.681.

Regarding `COC(=O)[C@@]1(Cc2ccc(F)cc2)[C@H]2c3cc(C(=O)N(C)C)n(C)c3C[C@H]2CN1C(=O)c1ccccc1`, the composite z-score is -0.489.

For the compound `COCCCNC(=O)[C@@]1(CCS(=O)(=O)c2ccccc2)COC(c2ccc(OCCCO)cc2)=N1`, the composite z-score amounted to 0.878.

The compound `CO[C@H]1O[C@H](CO)[C@@H](OC(=O)Nc2ccc3c(c2)OCO3)[C@H](OC(=O)Nc2ccccc2-c2ccccc2)[C@H]1OC(=O)Nc1ccccc1-c1ccccc1` gave a composite z-score of 1.31.

Consider `NC(=O)N1C(=O)C2C(C1=O)C1C=C(CCCO)C2C(C2CC2)N1Cc1sc2ccccc2c1Cl` (stereo unspecified), for which the composite z-score was found to be 1.09.

On to `C=CC[C@@]1(C(=O)OC)N=C(c2ccc(OCCCO)cc2)O[C@@H]1c1ccccc1N=[N+]=[N-]`, for which the composite z-score amounted to 1.32.

Consider `C=CCC(OC(C)=O)[C@@H]1[C@@H](N(Cc2ccc(-c3ccccc3)cc2)C(=O)c2cccc3ccccc23)c2cc(OCCCO)ccc2N1C(=O)Cc1ccc(OC)cc1` (stereo partly specified), for which the composite z-score is -0.102.

Regarding `CCOc1cc(C(O)C2C=CC3C(=O)N(c4ccccc4)C(=O)C3N2Nc2ccccc2F)ccc1O` (stereo unspecified), the composite z-score is -0.186.

Consider `C=CCC(OC(C)=O)[C@@H]1[C@@H](N(Cc2cc3ccccc3o2)C(=O)c2cccc3ccccc23)c2cc(OCCCO)ccc2N1C(=O)c1ccc2ccccc2n1` (stereo partly specified), for which the composite z-score worked out at 0.0025.

The compound `COc1ccc(C(O)C2C=CC3C(=O)N(C)C(=O)C3N2N(c2ccccc2)c2ccccc2)cc1` (stereo unspecified) displayed a composite z-score of 0.243.

Turning to `O=C1O[C@@H](c2ccccc2)[C@@H](c2ccccc2)N2[C@@H](c3ccc(OCCO)cc3)[C@]3(C(=O)Nc4ccc(C#CC5(O)CCCCCC5)cc43)[C@@H](C(=O)Nc3nc4ccccc4s3)[C@H]12`, the composite z-score is 1.31.

With `COCCOC(=O)N1C(=O)[C@@]2(c3cc(C#CCCO)ccc31)[C@H](C(N)=O)[C@H]1C(=O)O[C@H](c3ccccc3)[C@H](c3ccccc3)N1[C@@H]2c1ccccc1OCCO`, the composite z-score was determined as 1.3.

The compound `CC1CC/C=C\[C@H]2OC34C=CCN(C(C)(C)C)C(=O)[C@H]3N(CCCO)C(=O)[C@@H]4C2C(=O)O1` (stereo partly specified) came in with a composite z-score of -0.592.

The compound `COc1ccc([Si](C)(C)[C@H]2[C@H](CC(=O)N3Cc4ccccc4C[C@H]3CO)O[C@@]3(C(=O)N(C)c4ccccc43)[C@@H]2C)cc1` came in with a composite z-score of 1.29.

Regarding `Cc1ccc(S[C@]2(C(=O)NCCCN(C)C)CC(=O)N(C3Cc4ccccc4C3)[C@@H]2c2ccc(CO)cc2I)cc1`, the composite z-score is -0.719.

`O=C1O[C@H](c2ccccc2)[C@H](c2ccccc2)N2[C@H]1[C@@H](C(=O)N1CCN(c3ncccn3)CC1)[C@]1(C(=O)Nc3ccc(C#CCCO)cc31)[C@H]2c1ccc(O)cc1` displayed a composite z-score of -0.906.

Compound `[N-]=[N+]=Nc1ccccc1C[C@]1(C(=O)N2CCOCC2)N=C(c2ccc(OCCCO)cc2)O[C@H]1c1ccccc1N=[N+]=[N-]` had a composite z-score of 1.31.

`COc1ccc(C(=O)Nc2ccc(CN3C(=O)[C@@]4(O[C@@H](CCn5cc(CCO)nn5)[C@H]([Si](C)(C)c5ccc(OC)cc5)[C@H]4C)c4ccccc43)cc2)cc1`: the composite z-score came out at 1.14.

Compound `NC(=O)NCC#Cc1ccc2c(c1)[C@]1(C(=O)N2)[C@H](c2ccc(OCCO)cc2)N2[C@H](c3ccccc3)[C@H](c3ccccc3)OC(=O)[C@H]2[C@@H]1C(=O)NC[C@H](O)c1ccccc1` displayed a composite z-score of -0.708.

`O=C1[C@H]2C=C(I)[C@H](C[C@@H]2c2ccccc2)[C@@]12CO2`: the composite z-score was -0.326.

`CC(C)NC(=O)[C@@H]1c2ccccc2C(=O)N(Cc2ccc(OC(F)(F)F)cc2)[C@H]1c1ccc(CO)cc1`: the composite z-score stood at 1.3.

As for `COc1ccc([Si](C)(C)[C@H]2[C@H](CC(=O)N3Cc4ccccc4C[C@H]3CO)O[C@@]3(C(=O)N(c4ccccc4)c4ccccc43)[C@@H]2C)cc1`, the composite z-score is 1.27.

As to `CC(C)(C)N1CC=CC23O[C@@H]4/C=C\CCCOC(=O)C4[C@H]2C(=O)N(CCCO)[C@@H]3C1=O` (stereo partly specified), the composite z-score was -0.416.

In the case of `O=C1C2C=CC(C(O)c3ccc([N+](=O)[O-])cc3)N(Nc3ccccc3F)C2C(=O)N1c1ccccc1` (stereo unspecified), the composite z-score worked out at 0.351.

The compound `COc1ccccc1CN1C(=O)c2ccccc2[C@](Cc2ccccc2I)(C(=O)NCC(C)C)[C@@H]1c1ccc(CO)cc1` showed a composite z-score of -0.0773.

Consider `C=C(CCCC)/C(=C/C[C@H](OC(=O)c1ccncc1)c1ccc(OCCO)cc1)c1cnc2ccccc2c1`, for which the composite z-score was found to be 0.829.

In the case of `CCCC[C@H]1C[C@@H]1[C@@H]1N(C(C)=O)[C@H](c2cccc(OC)c2)CC12CC2`, the composite z-score is 0.114.

Turning to `O=C1O[C@H](Cc2ccccc2)[C@@H]2[C@H]3C=CCCC=C3CN2[C@H]1Cc1ccc(O)cc1`, the composite z-score is -1.16.

In turn, `COCCOC(=O)N1C(=O)[C@@]2(c3cc(C#CCC(C(=O)OC)C(=O)OC)ccc31)[C@H](C(=O)Nc1nc3ccccc3s1)[C@H]1C(=O)O[C@H](c3ccccc3)[C@H](c3ccccc3)N1[C@@H]2c1ccc(OCCO)cc1` yielded a composite z-score of 1.32.

With `CCCCCCc1nc(Cc2cc(OC)c(OC)c(OC)c2)cc2c1[Si](C(C)C)(C(C)C)O[C@H]2c1ccccc1`, the composite z-score is 0.124.

On to `COC(=O)c1cccc([C@H]2OC(=CC(=O)OC(C)C)C[C@@H](c3cccc(C(=O)OC)c3)O2)c1`, for which the composite z-score is 1.33.

Turning to `C=CC[C@]1(C(=O)NCC(O)CO)COC(c2ccc(OCCCO)cc2)=N1` (stereo partly specified), the composite z-score was 0.0993.

`COC(=O)[C@@]1(Cc2ccccc2)[C@H]2c3cc(C(=O)N(C)C)n(Cc4ccc(C(F)(F)F)nc4)c3C[C@H]2CN1C(=O)c1ccccc1`: the composite z-score was 1.12.

As for `CCCNC(=O)[C@@]1(c2ccc([N+](=O)[O-])cc2)CC(=O)N(C(C)C)[C@@H]1c1ccc(CO)cc1`, the composite z-score was -0.664.

`C[C@@H]1NC(=O)C([C@@H](C)OCc2ccccc2)NC(=O)[C@@]23C(=O)N[C@@H](Cc4ccccc4)C2[C@H](C)[C@@]2(C)O[C@H]2C3/C=C/C/C=C\CNC1=O` (stereo partly specified) returned a composite z-score of -0.297.

`CCOC(=O)C1=C[C@@H](C(C)(C)C)N(S(=O)(=O)c2ccc(C)cc2)[C@H]1c1ccc(C#N)cc1` returned a composite z-score of 1.11.

These data come from PubChem BioAssay.
